Source: PubChem BioAssay (EPA / NIEHS)
Results filed as inconclusive are left out. Calls of active or inactive are those of the source. How the source made its calls: active means hit-call score of the fitted dose curve at least 0.9, where 1 is the maximum; inconclusive means response in the unintended direction; inactive means score below 0.9.

target: human Retinoid X Receptor beta (RXRb), RXRB (gene 6257) (UniProt P28702); experiment: ATG_RXRb_TRANS: Attagene TRANS-FACTORIAL HepG2 Assay for human Retinoid X Receptor beta (RXRb) (AID 2283013)
Summary of the method: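 Transfect HepG2 with GAL4-UAS multi-reporter constructs (chimeric NR-Gal4, TRANS format); dose compound 24 h; isolate RNA, RT-PCR, FAM primer extension, HpaI digest; quantify by capillary electrophoresis; positive direction vs DMSO.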

Chain of human Retinoid X Receptor beta (RXRb), RXRB (gene 6257) (P28702 whole entry, looked up, the tested form may be a part): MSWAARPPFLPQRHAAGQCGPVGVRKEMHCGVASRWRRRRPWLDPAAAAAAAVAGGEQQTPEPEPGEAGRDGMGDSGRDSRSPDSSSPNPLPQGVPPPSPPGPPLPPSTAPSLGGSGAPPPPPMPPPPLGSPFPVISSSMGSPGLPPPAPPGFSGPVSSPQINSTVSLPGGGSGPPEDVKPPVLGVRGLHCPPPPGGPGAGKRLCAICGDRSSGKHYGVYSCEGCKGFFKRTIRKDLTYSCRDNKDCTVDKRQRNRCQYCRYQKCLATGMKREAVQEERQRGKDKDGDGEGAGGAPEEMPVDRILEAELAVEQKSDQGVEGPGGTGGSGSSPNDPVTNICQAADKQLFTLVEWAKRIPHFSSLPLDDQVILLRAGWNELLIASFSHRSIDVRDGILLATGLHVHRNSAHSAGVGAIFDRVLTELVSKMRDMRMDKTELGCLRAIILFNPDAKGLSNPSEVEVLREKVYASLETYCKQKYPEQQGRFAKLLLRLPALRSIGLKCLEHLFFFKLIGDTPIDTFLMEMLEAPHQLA

Q: How did the outcome turn out when `COC(C)(C)CC(C)=O` was run?
A: Its outcome is “inactive”.

Q: Which outcome does the source give for `CCCCCCCCSCCO` here?
A: Its outcome is “inactive”.

Q: With `O=C(Nc1ccc2c(O)c(N=Nc3ccc(N=Nc4ccc(S(=O)(=O)O)cc4)cc3)c(S(=O)(=O)O)cc2c1)c1ccccc1` as the compound, how does the outcome read?
A: Its outcome is “inactive”.

Q: `CCC(=O)O[C@@H]1C[C@H]2CC[C@]1(C)C2(C)C` was tested. Which outcome did it give?
A: The outcome was “inactive”.

Q: With `O=C(Nc1ccc([N+](=O)[O-])cc1)Nc1ccc([N+](=O)[O-])cc1` (tested in a mixture with another compound) as the compound, how does the outcome read?
A: Its outcome is “inactive”.

Q: With `O=C1OC[C@H](Cc2cccc(O)c2)[C@H]1Cc1cccc(O)c1` as the compound, how does the outcome read?
A: Its outcome is “inactive”.

Q: Which outcome does the source give for `O=C1c2ccccc2C(=O)c2c(O)ccc(O)c21` here?
A: Its outcome is “inactive”.

Q: For `CC(C)C[C@H](NC(=O)OCC1c2ccccc2-c2ccccc21)C(=O)O`, which outcome is on record?
A: Its outcome is “inactive”.

Q: How did the outcome turn out when `CCCCCCCCc1ccc(S(=O)(=O)O)cc1` was run?
A: Its outcome is “inactive”.

Q: How did the AC50 turn out when `CCc1cc(Cc2cc(CC)cc(C(C)(C)C)c2O)c(O)c(C(C)(C)C)c1` was run?
A: Its AC50 is 5.71 µM (active).

Q: For `CCCCC(CC)(CO)CO`, which outcome is on record?
A: Its outcome is “inactive”.

Q: With `C=CC(=O)OCCCC` as the compound, how does the outcome read?
A: Its outcome is “inactive”.

Q: How did the outcome turn out when `CC/C=C\CC/C=C/CO` was run?
A: The outcome was “inactive”.

Q: For `Nc1ccccc1[N+](=O)[O-]`, which outcome is on record?
A: Its outcome is “inactive”.

Q: How did the AC50 turn out when `Nc1ccc(NCCO)c([N+](=O)[O-])c1` was run?
A: Its AC50 is 18.1 µM (active).

Q: How did the AC50 turn out when `CCOC(=O)C(C#N)=C(c1ccccc1)c1ccccc1` was run?
A: The AC50 was 26.6 µM (active).

Q: How did the outcome turn out when `CC(=O)NCCO` was run?
A: Its outcome is “inactive”.

Q: How did the outcome turn out when `Cc1cc(C)nc(NS(=O)(=O)c2ccc(N)cc2)n1` was run?
A: The outcome was “inactive”.

Q: How did the outcome turn out when `CCCCCCOC(=O)CCC` was run?
A: The outcome was “inactive”.

Q: With `CC(C)(C)c1ccc(C(=O)O)cc1` as the compound, how does the outcome read?
A: The outcome was “inactive”.

Q: `C1=CC2C3C=CC(C3)C2C1` (stereo not drawn) was tested. Which outcome did it give?
A: The outcome was “inactive”.

Q: Which outcome does the source give for `CN(C)CCOc1ccc(/C(=C(/CCCl)c2ccccc2)c2ccccc2)cc1` here?
A: Its outcome is “inactive”.

Q: For `CC1(C)C(=O)N(Cl)C(=O)N1Br`, which outcome is on record?
A: Its outcome is “inactive”.

Q: For `CC=Cc1ccc(OC)c(OC)c1`, which outcome is on record?
A: The outcome was “inactive”.

target: human Thyroid Receptor alpha (THRa1), THRA (gene 7067) (UniProt P10827); experiment: ATG_THRa1_TRANS: Attagene TRANS-FACTORIAL HepG2 Assay for human Thyroid Receptor alpha (THRa1) (AID 2283014)
Summary of the method: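 Transient HepG2 transfection, NR-Gal4 chimera driving GAL4-UAS reporters; 24 h compound exposure; total RNA, oligo(dT) RT, PCR, fluorescent primer extension, capillary electrophoresis. Upward direction vs DMSO control.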

Chain of human Thyroid Receptor alpha (THRa1), THRA (gene 7067) (P10827 whole entry, looked up, the tested form may be a part): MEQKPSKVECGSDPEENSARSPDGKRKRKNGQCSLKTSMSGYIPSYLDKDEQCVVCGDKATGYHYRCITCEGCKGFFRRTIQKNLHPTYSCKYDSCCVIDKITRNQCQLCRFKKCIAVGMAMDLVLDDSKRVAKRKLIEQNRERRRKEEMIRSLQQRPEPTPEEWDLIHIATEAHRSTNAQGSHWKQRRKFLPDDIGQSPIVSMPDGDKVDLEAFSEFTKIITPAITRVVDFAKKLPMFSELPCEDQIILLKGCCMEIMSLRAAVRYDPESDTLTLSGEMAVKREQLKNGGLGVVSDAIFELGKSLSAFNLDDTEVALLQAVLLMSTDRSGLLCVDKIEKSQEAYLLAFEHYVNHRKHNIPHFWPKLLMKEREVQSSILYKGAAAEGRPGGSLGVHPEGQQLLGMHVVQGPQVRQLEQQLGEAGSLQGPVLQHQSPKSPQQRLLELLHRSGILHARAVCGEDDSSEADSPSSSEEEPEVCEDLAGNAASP

Q: With `O=C(Nc1ccc2c(O)c(N=Nc3ccc(N=Nc4ccc(S(=O)(=O)O)cc4)cc3)c(S(=O)(=O)O)cc2c1)c1ccccc1` as the compound, how does the outcome read?
A: Its outcome is “inactive”.

Q: `O=C1OC[C@H](Cc2cccc(O)c2)[C@H]1Cc1cccc(O)c1` was tested. Which outcome did it give?
A: Its outcome is “inactive”.

Q: How did the outcome turn out when `O=C1c2ccccc2C(=O)c2c(O)ccc(O)c21` was run?
A: Its outcome is “inactive”.

Q: For `CC(C)C[C@H](NC(=O)OCC1c2ccccc2-c2ccccc21)C(=O)O`, which outcome is on record?
A: Its outcome is “inactive”.

Q: Which outcome does the source give for `CCc1cc(Cc2cc(CC)cc(C(C)(C)C)c2O)c(O)c(C(C)(C)C)c1` here?
A: The outcome was “inactive”.

Q: With `C=CC(=O)OCCCC` as the compound, how does the outcome read?
A: Its outcome is “inactive”.

Q: Which outcome does the source give for `CC/C=C\CC/C=C/CO` here?
A: The outcome was “inactive”.

Q: How did the outcome turn out when `Nc1ccccc1[N+](=O)[O-]` was run?
A: Its outcome is “inactive”.

Q: For `CCOC(=O)C(C#N)=C(c1ccccc1)c1ccccc1`, which outcome is on record?
A: Its outcome is “inactive”.

Q: With `Cc1cc(C)nc(NS(=O)(=O)c2ccc(N)cc2)n1` as the compound, how does the outcome read?
A: The outcome was “inactive”.

Q: `C1=CC2C3C=CC(C3)C2C1` (stereo not drawn) was tested. Which outcome did it give?
A: The outcome was “inactive”.

Q: How did the outcome turn out when `CN(C)CCOc1ccc(/C(=C(/CCCl)c2ccccc2)c2ccccc2)cc1` was run?
A: Its outcome is “inactive”.

Q: With `CC1(C)C(=O)N(Cl)C(=O)N1Br` as the compound, how does the outcome read?
A: Its outcome is “inactive”.

Q: For `CC=Cc1ccc(OC)c(OC)c1`, which outcome is on record?
A: Its outcome is “inactive”.
